The supplement of paper PMC11732987, “Enantioselective OTUD7B fragment discovery through chemoproteomics screening and high-throughput optimisation” (Communications Chemistry, 2025)
A number with no mark means an inactive call.

These molecules were tested against USP14 (UniProt P54578) (assay: log2 ratio of Biotin-Ahx-Ub-VS probe labelling (fragment/DMSO); higher = less target engagement (more negative = stronger competition), active = hit call of the paper (q ≤ 0.05, log2 ratio ≤ -1)). Settings: compound concentration: 200 uM; treatment time: 3 h.
USP14, sequence (P54578 whole entry, the tested form may be a part): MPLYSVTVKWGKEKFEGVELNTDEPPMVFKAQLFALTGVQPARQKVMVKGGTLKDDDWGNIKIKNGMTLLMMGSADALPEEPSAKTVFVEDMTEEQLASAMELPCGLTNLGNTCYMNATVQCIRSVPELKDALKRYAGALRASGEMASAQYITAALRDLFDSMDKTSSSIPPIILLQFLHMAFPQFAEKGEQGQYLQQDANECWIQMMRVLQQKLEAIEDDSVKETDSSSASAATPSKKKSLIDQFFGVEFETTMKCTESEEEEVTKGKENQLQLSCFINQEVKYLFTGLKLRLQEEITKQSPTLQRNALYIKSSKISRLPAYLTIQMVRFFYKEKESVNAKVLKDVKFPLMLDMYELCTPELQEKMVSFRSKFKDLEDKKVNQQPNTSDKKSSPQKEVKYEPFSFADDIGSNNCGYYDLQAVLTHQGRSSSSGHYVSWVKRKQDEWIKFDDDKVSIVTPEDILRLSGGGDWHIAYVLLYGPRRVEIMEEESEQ
Experimental: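 Competitive ABPP in HEK293T cell lysate. Lysates were treated with each chloroacetamide fragment at 200 µM for 3 h, then with Biotin-Ahx-Ub-VS (0.5 µM, 1 h), NeutrAvidin-enriched and analysed by diaPASEF LC-MS/MS. Protein LFQ was median-normalised; average log2 ratio is fragment/DMSO from an unpaired t-test (n=3 treated, n=44 DMSO). Hits: q ≤ 0.05, log2 ratio ≤ -1, unique peptides ≥ 2.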

| Compound | log2 ratio of Biotin-Ahx-Ub-VS probe labelling |
| --- | --- |
| O=C(O)C1Cc2ccccc2CN1C(=O)CCl (stereo not given) | -0.621 |
| O=C(CCl)N1CCOCCC1c1ccccc1 (stereo not given) | -0.111 |
| Cc1cc(C2CCCN2C(=O)CCl)nn1C.Cl (stereo not given) | -0.361 |
| O=C(CCl)N1CCC[C@@H]1c1ccon1 | -0.652 |
| Cc1nc(CN2CCCN(C(=O)CCl)CC2)no1.Cl | 0.0942 |
| Cc1ccc(CC(CO)CNC(=O)CCl)cc1 (stereo not given) | -0.262 |
| CC(NC(=O)CCl)c1cccc(Cl)c1 (stereo not given) | -0.42 |
| Cl.O=C(CCl)NCc1cc2c(nc1O)CCCC2 | -0.12 |
| CC(NC(=O)CCl)c1noc(Cc2ccccc2)n1 (stereo not given) | -0.411 |
| O=C(CCl)Nc1ccc(N2CCCC2=O)cc1 | -0.139 |
| Cc1cc(C(=O)NC2CCN(C(=O)CCl)CC2)no1 | -0.31 |
| Cl.O=C(CCl)N1CCn2ncc(O)c2C1 | -0.588 |
| O=C(CCl)Nc1ccc(Cl)c(F)c1 | -0.481 |
| O=C(CCl)Nc1ccc(F)cc1F | -0.106 |
| CN(C)C(=O)c1ccc(CNC(=O)CCl)cc1 | 0.0549 |
| CS(=O)(=O)N1CCCN(C(=O)CCl)CC1 | 0.105 |
| O=C(CCl)N1CCN(C(=O)N2CCCCC2)CC1 | -1.06 (active) |
| Cl.Cn1cnc2cc(CNC(=O)CCl)ccc21 | -0.222 |
| O=C(CCl)N1CCC(S(=O)(=O)c2ccc(F)cc2)CC1 | -0.0146 |
| Cl.O=C(CCl)NCCN1CCc2ccccc21 | -0.483 |

| Compound | log2 ratio of Biotin-Ahx-Ub-VS probe labelling |
| --- | --- |
| CCN1C(=O)C2CN(C(=O)CCl)CCN2C1=O (stereo not given) | -0.176 |
| Cc1noc(N2CCN(C(=O)CCl)CC2)n1.Cl | 0.347 |
| O=C(CCl)NCCC1=CCCCC1 | 0.0195 |
| CN(C)C(=O)c1ccc(NC(=O)CCl)cc1 | -0.162 |
| O=C(CCl)N1CCCCC12CCOCC2 | -0.559 |
| O=C(CCl)NCCc1ccc2c(c1)OCCO2 | -0.579 |
| Cc1cccc(C(CNC(=O)CCl)N2CCOCC2)c1.Cl (stereo not given) | 0.0229 |
| Cc1ncsc1CCNC(=O)CCl | 0.518 |
| CC(NC(=O)CCl)c1cc2n(n1)CCCC2.Cl (stereo not given) | -0.363 |
| O=C(CCl)NC(Cn1ccccc1=O)c1ccccc1 (stereo not given) | -0.174 |
| Cl.O=C(CCl)N1CCN(Cc2ccccc2)CC1 | -0.745 |
| Cc1c(C#N)c(NC(=O)CCl)n(Cc2ccco2)c1C | -0.314 |
| Cc1cc(CC(C)NC(=O)CCl)n[nH]1 (stereo not given) | -0.00618 |
| Cc1ccc(C(=O)NCCNC(=O)CCl)cc1 | -0.414 |
| Cc1nc(CC2CCN(C(=O)CCl)CC2)no1 | -0.561 |
| O=C(CCl)N1CC2(CCOCC2)C1 | -0.191 |
| O=C(CCl)N1c2ccccc2NC(=O)C12CCCC2 | -0.661 |
| Cl.O=C(CCl)N1CC(c2ccc(Br)cn2)C1 | -0.592 |
| Cc1ccc(CN(CCO)C(=O)CCl)cc1 | -0.249 |
| O=C(CCl)NCCC1COCCO1 (stereo not given) | -0.27 |
